Compound activity: PubChem BioAssay, National Center for Advancing Translational Sciences (NCATS)
Most compounds without a hit are left out; they make up all but 17% or so of the library.
TGFb inhibitor – TGF-b pathway inhibition. HepG2 CAGA-GFP TGF-b/SMAD3 reporter, GFP fluorescence, 18 h; TGF-beta stimulated, 500 pg/mL final. Potency, µM (series often up to 46.1 µM), for the others: at the highest dose activity, negative = inhibition, usual class: inhibitors. 410,000 compounds, 1.2% hits. AID 588855; note: % is set by controls: 0 for no effect and ±100 for the full control effect; nearly all actives have a fitted effect of over 65% in size
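TGF-beta reporter screen: HEPG2 CAGA-GFP, 1% FBS, 500 pg/mL TGF-beta final, 18 h; per-cell GFP summed per well; curves fitted and categorized by class.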
HT1080NT lethal – kills 2HG-producing HT-1080-NT fibrosarcoma cells | HT-1080-NT fibrosarcoma viability, CellTiter-Glo ATP luminescence, 48 h | 360,000 compounds, 1.6% hits | Potency, µM (doses to about 46.1 µM), for the others: at the top dose activity, negative = less viability, usual class: cytotoxic;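 note: NT is the 2HG producing partner of a matched IDH1 knockdown line; 0% = DMSO-treated cells and -100% = media-only wells without cells; nearly all actives have a fitted effect of over 55% in size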
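Compounds were tested in concentration-response format on HT-1080-NT cells for 48 hours at 37 degrees C. Cell viability came from CellTiter-Glo luminescence; curves were classified by r2, response magnitude and activity.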
DT40 TDP1 CPT – growth inhibition of DT40 Tdp1-/-;hTDP1 cells with camptothecin (screen for TDP1 inhibitors); chicken DT40 Tdp1-/-;hTDP1 cells + 20 nM CPT, ATP luminescence, 48 h; Potency, µM (top dose mostly 46.2 µM), inactives show at the top dose activity change, negative = growth inhibition, actives largely listed as inhibitors; 420,000 compounds, 12% hits; AID 686979; note: % is set by controls: 0 for no effect and ±100 for the full control effect; nearly all actives have a fitted effect of over 55% in size
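Cell growth measured by CellTiter-Glo luminescence after a minimum 48 h, 37 C compound exposure with 20 nM CPT in Tdp1-knockout DT40 cells stably expressing hTDP1, seeded 400/well; qHTS titration format.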
HepG2 viability – kills HepG2 cells in TGF-b inhibitor counter-screen; Potency, µM (doses to about 46.1 µM), for inactives: at the highest dose activity change, negative = cytotoxicity, actives largely listed as cytotoxic; 410,000 compounds, 0.76% hits; HepG2 CAGA-GFP viability, ATP luminescence, 18 h
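HepG2 CAGA-GFP cells (1000/well, DMEM with 1% FBS) received compound, then TGF-beta at 500 pg/mL final, and were incubated 18 hours at 37 degrees C. Viability was read by CellTiter-Glo luminescence. Media-only wells were set as complete cell-killing and DMSO as no toxicity.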
DT40 TDP1 no CPT – qHTS for Inhibitors of human tyrosyl-DNA phosphodiesterase 1 (TDP1): qHTS in cells in absence of CPT; DT40 Tdp1-/- hTDP1 cells, no CPT, ATP luminescence, 48 h; Potency, µM (titrated, usually from 46.2 µM), without a hit: at the highest dose activity change, negative = growth inhibition, hits mostly inhibitors; 420,000 compounds, 15% hits; note: % is set by controls: 0 for no effect and ±100 for the full control effect; nearly all actives have a fitted effect of over 55% in size
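Growth kinetics read by CellTiter-Glo luminescence after ≥48 hr at 37 °C. Cells: DT40 Tdp1-/- stably carrying human TDP1, 400 per well, compound exposure in the absence of CPT (DMSO vehicle).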
HT1080 IDH1KD tx – toxicity to HT-1080 IDH1 knockdown cells (counter line) | HT-1080 IDH1 knockdown viability, ATP luminescence, 48 h | 360,000 compounds, 2% hits | Potency, µM (series often up to 46.1 µM), for the others: top-dose activity, negative = toxicity, usual class: cytotoxic | AID 686971;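 note: 0% = DMSO wells and -100% = cell-free medium wells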
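Assay cells: HT-1080 with IDH1 knockdown, 750 per well, RPMI/5% FBS. Exposure: 48 h at 37 °C following 2 h pre-incubation. Read: CellTiter-Glo luminescence; fitted concentration-response, curve class assigned.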
The depositor's hits bear a star; ? = inconclusive; nt = not tested or not shown; [ ] = remark or other dose. Calls come from the whole dose curve; as a rule, active = well fitted curve in the direction sought with a large enough effect; inconclusive = small, poorly fitted or top-dose-only effect, or another doubt; inactive = no such curve, though single readings can be large; an effect the other way counts as inactive or inconclusive. Potency is the fitted concentration of half-maximal effect.

SMILES | TGFb inhibitor | HT1080NT lethal | DT40 TDP1 CPT | HepG2 viability | DT40 TDP1 no CPT | HT1080 IDH1KD tx
Cc1cc(O)c(C2=Nc3ccccc3SC(c3ccc(Cl)cc3)C2)c(=O)o1 (centres undefined) | ? | ? | 5.17µM* | 6.9% | 7.31µM* | 3.3%
NNC(=O)c1[nH]c2ccc(Br)cc2c1-c1ccccc1 | ? | 9.2µM* | ? | -26.7% | 23.1µM* | 14.6µM*
CCc1ccccc1N1CC(c2nc3ccccc3n2CCC2CCCCC2)CC1=O (centres undefined) | ? | nt | 5.8µM* | 10µM* | 5.17µM* | nt
CCC(C)N1CC(O)=C(c2nc3ccccc3[nH]2)C1=N (centres undefined) | -0.5% | 4.3% | 23.1µM* | -4.6% | ? | -21.0%
COCC(=O)N/N=C\c1ccc(OC/C=C/c2ccccc2)c(OC)c1 | ? | -11.2% | ? | -7.3% | ? | -16.8%
COc1ccc(OC)c(/C=C/C(=O)OCC(=O)NCc2ccccc2)c1 | ? | 4.4% | -29.5% | -24.2% | -24.0% | 15.5%
Cc1cc(C)n2nc(-c3ccccc3)c(-c3ccccc3)c2n1 | 8.0% | 5.1% | ? | 2.2% | ? | 3.4%
COc1ccc(F)cc1COc1nc(C)nc2ccccc12 | -13.2% | -2.4% | ? | -10.7% | 18.4µM* | -6.6%
CCOCCCNC(=O)c1cc(=O)n(Cc2cccc(C)c2)c2ccccc12 | 0.9% | -5.5% | ? | 2.5% | 20.6µM* | -18.3%
O=C(Nc1ccccc1C(=O)Nc1ccc(Br)cn1)c1ccccc1Cl | -20.1% | 0.6% | 14.6µM* | -27.8% | ? | -5.2%
COC(=O)c1ccc(OC(=O)CCc2cc(OC)c(OC)c(OC)c2)cc1 | 1.7% | 3.4% | -3.1% | 4.6% | 7.4% | 7.7%
CC(C)Nc1ncnc2c1ncn2[C@H]1CN(Cc2ccc(-c3ccccc3)cc2)C[C@@H](CO)O1 | -10.1% | ? | 4.61µM* | -25.8% | 5.17µM* | ?
Cc1cccc(CNC(=O)c2cnn(-c3nccc(-c4ccccc4F)n3)c2C)n1 | nt | nt | 8.4%[9.04 µM] | nt | -1.4% | nt
COC(=O)[C@]1(Cc2ccccc2)N[C@H](CN(C)C(=O)Nc2ccccc2)[C@@H]2C(=O)N(Cc3ccccc3)C(=O)[C@@H]21 | 0.9% | -18.2% | ? | 6.6% | ? | -9.2%
O=C(Nc1nc2nccc(-c3ccccc3)n2n1)c1ccc(F)cc1 | -3.5% | 21.6% | -5.0% | 1.1% | -1.9% | 18.3%
Cc1cccc(C(=O)N2CCc3cc(CNC(=O)c4cc5ccccc5[nH]4)ccc32)c1 | 2.1% | nt | -18.1% | -6.1% | -8.4% | nt
N=C1C(c2nc3ccccc3[nH]2)=C(O)CN1c1ccc(CC(=O)O)cc1 | 2.8% | 19.6% | 10.2% | 4.0% | 0.4% | 13.8%
COc1ccc(C(=O)Nc2ccccc2N2CCOCC2)cc1[N+](=O)[O-] | -4.3% | 0.0% | -15.3% | -15.9% | ? | -2.0%
Cc1cc(SCC(=O)Nc2cccc(S(=O)(=O)NC3=NCCCCC3)c2)nc2ccccc12 | 11.2µM* | -0.1% | ? | -35.5% | ? | -8.1%
Cc1cccc(NC(=O)C(=O)NCC2CCCN2S(=O)(=O)c2cccs2)c1 (centres undefined) | -6.6% | -3.3% | 13µM* | -28.1% | 8.2µM* | -19.7%
COc1cc(OC)c(OC)cc1/C=C1\CCC/C(=C\c2cc(OC)c(OC)cc2OC)C1=O | ? | ? | ? | -13.8% | 23.1µM* | ?
Cn1cnc([N+](=O)[O-])c1S(=O)(=O)Oc1ccccc1 | ? | ? | 0.651µM* | -189.4% | 1.03µM* | 23.1µM*
COc1cccc(OC)c1C(=O)N=c1sc2cc(S(C)(=O)=O)ccc2n1C | 2.1% | 3.4% | -10.1% | -4.5% | -18.3% | 12.5%
Cc1cccc(CS(=O)(=O)Cc2ccc(C(=O)NC3CCCCCC3)o2)c1 | -0.1% | 0.0% | ? | -5.0% | ? | 2.5%
COc1cc(C2c3cc4c(cc3OC(N3CCOCC3)C2C)OCO4)cc(OC)c1OC(C)=O (centres undefined) | -11.4% | ? | ? | -1.4% | 25.9µM* | ?
SMILES | TGFb inhibitor | HT1080NT lethal | DT40 TDP1 CPT | HepG2 viability | DT40 TDP1 no CPT | HT1080 IDH1KD tx
CN(C)c1ccc(C=C2c3ccccc3-c3ccccc32)cc1 | -2.6% | nt | ? | -7.6% | 22.4µM* | nt
N#Cc1cccc(NC(=O)N2CCC3(CC2)CCN(C(=O)c2cnccn2)CC3)c1 | nt | nt | -3.8% | nt | -2.0% | nt
CCN(CCCNC(=O)C1CCN(C(=O)c2cc3sccc3n2C)CC1)Cc1ccccc1 | -1.0% | -7.2% | -29.6% | -26.3% | 3.8% | -16.9%
O=C(Cn1nnc(-c2ccccc2Cl)n1)Nc1ccc(Br)cc1 | -29.7% | nt | -11.2% | -38.1% | -26.0% | nt
CCOC(=O)N1C(=O)[C@](c2ccc(Cl)cc2)(C(C)C)N1C(=O)OCC | ? | -20.5% | 18.4µM* | 10µM* | 14.6µM* | -29.5%
COCCCNC(=O)C1CCCN(c2nn3cc(-c4ccc(C)cc4)nc3s2)C1 (centres undefined) | -1.9% | nt | ? | -25.2% | ? | nt
COc1ccc(NC(=O)N(C)C[C@H]2Oc3ccc(NC(=O)Cn4cnnn4)cc3C(=O)N([C@H](C)CO)C[C@@H]2C)cc1 | ? | -0.4% | 4.3% | 4.7% | 2.6% | 8.4%
COc1ccc(NC(=O)c2ccco2)cc1NC(=O)c1cccc(F)c1 | -2.8% | 2.0% | -23.0% | -2.6% | ? | 0.5%
CCOC(=O)[C@H]1[C@H]2COc3cc(OC)ccc3[C@@H]2N2C(=O)N(c3ccc(Cl)cc3)C(=O)[C@@]12C | -26.4% | -9.2% | 18.4µM* | -22.0% | ? | -5.9%
O=C(NCc1ccccc1)c1cccc2c(-c3cccnc3)coc12 | 8.7% | 0.0% | ? | -24.9% | ? | -14.2%
CCCOc1ccc(C(=O)Nc2ccc(Cl)c(-c3nc4ncccc4o3)c2)cc1 | 4.6% | nt | 23.1µM* | -8.2% | 10.3µM* | nt
CCOc1ccc(NCc2cccn2-c2nnc(N3CCC(C(=O)NCCOC)CC3)s2)cc1 | nt | nt | ? | -3.7% | ? | nt
Cc1nc(-c2ccccc2)sc1CCNC(=O)C(=O)Nc1ccc2c(c1)OCO2 | -8.3% | nt | nt | -2.7% | nt | nt
CCCCNC(=O)CSc1nc2cc3c(cc2c(=O)n1Cc1ccc(C(=O)NCCc2ccc(OC)c(OC)c2)cc1)OCO3 | -7.1% | nt | 11.9% | -16.4% | -6.6% | nt
COc1ccc(/C=C2\CCC/C(=C\c3ccc(OC)c(OC)c3OC)C2=O)c(OC)c1OC | -21.6% | 1.1% | ? | -31.7% | 16.4µM* | 1.9%
O=c1[nH]c(/C=C/c2ccccc2F)nc2ccccc12 | 0.0% | ? | 2.91µM* | 4.1% | 2.91µM* | 5.8µM*
Cc1ccc(CNC(=O)CN(c2ccc(C(C)C)cc2)S(=O)(=O)c2c(C)n[nH]c2C)cc1 | 11.2µM* | nt | ? | -46.4% | ? | nt
